# A number with no mark means an inactive call. Records with an inconclusive call do not appear. The source made the active and inactive calls. Calls follow the shape of the full dose curve.
# Molecular target: Acetylcholinesterase (Homo sapiens) (UniProt P22303)
# Experiment: Acetylcholinesterase (AChE) small molecule antagonists: fluorescence cell-based qHTS assay (AID 1347398); also: nearly all actives have a fitted effect of over 50% in size
# Details: SH-SY5Y cells; Potency: AChE activity; series mostly up to 115 µM; activity change, negative = inhibition: at the top concentration
# Method in brief: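 Endogenous acetylcholinesterase of SH-SY5Y neuroblastoma cells is measured in situ. After overnight attachment and 30 min compound exposure, cells receive acetylthiocholine and Thiolite Green; fluorescence is read after 40 min at room temperature.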
# % is scaled to controls: 0 for no effect and ±100 for the full control effect; potency is read from the fitted curve at half-maximal effect.
# Chain of Acetylcholinesterase (Homo sapiens) (P22303 whole entry, looked up): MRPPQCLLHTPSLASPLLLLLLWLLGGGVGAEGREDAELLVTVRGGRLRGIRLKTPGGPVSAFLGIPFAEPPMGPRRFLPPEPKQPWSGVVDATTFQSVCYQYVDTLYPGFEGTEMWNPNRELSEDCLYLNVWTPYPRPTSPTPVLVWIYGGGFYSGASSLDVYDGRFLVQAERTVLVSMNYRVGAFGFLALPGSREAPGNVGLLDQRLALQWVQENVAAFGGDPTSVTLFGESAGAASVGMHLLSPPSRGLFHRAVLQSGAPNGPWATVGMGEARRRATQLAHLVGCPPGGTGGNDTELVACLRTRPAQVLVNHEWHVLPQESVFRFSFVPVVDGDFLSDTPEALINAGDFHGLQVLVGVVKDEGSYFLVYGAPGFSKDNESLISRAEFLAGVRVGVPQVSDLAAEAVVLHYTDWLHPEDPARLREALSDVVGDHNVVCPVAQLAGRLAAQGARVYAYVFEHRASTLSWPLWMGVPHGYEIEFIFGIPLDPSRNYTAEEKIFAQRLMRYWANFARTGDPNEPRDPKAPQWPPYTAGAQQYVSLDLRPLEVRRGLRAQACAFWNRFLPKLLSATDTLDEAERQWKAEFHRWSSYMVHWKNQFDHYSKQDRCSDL
SMILES,"activity change, negative = inhibition",Potency
Cc1cc(C)c(C2=C(OC(=O)CC(C)(C)C)C3(CCCC3)OC2=O)c(C)c1,-0.0696%,
Brc1c(Br)c(Br)c(Oc2c(Br)c(Br)c(Br)c(Br)c2Br)c(Br)c1Br,6.2% [at 23.8 µM],
CCCCOP(=O)(CCCC)OCCCC,-20.3%,
Cn1cc(C2=C(c3cn(C4CCN(Cc5ccccn5)CC4)c4ccccc34)C(=O)NC2=O)c2ccccc21,-2.92% [at 53.7 µM],
C[C@@H](Oc1ccc(Cl)cc1Cl)C(=O)O,7.23%,
C[CH2][Hg][N]1C(=O)C2C(C1=O)C1(Cl)C(Cl)=C(Cl)C2(Cl)C1(Cl)Cl (stereo unspecified),11.1% [at 23.8 µM],
CC[C@H](C)[C@H]1O[C@]2(C=C[C@@H]1C)C[C@@H]1C[C@@H](C/C=C(\C)[C@@H](O[C@H]3C[C@H](OC)[C@@H](O[C@H]4C[C@H](OC)[C@@H](O)[C@H](C)O4)[C@H](C)O3)[C@@H](C)/C=C/C=C3\CO[C@@H]4[C@H](O)C(C)=C[C@@H](C(=O)O1)[C@]34O)O2,6.22% [at 53.7 µM],
[CH3][Hg][Cl],10.8%,
ClCCN1CCOCC1,7.23%,
Cc1cc(C(C)(C)c2cc(C)c(O)c(C)c2)cc(C)c1O,2.01%,
C=CC(=O)OCCCCOC(=O)C=C,0.169%,
O=[N+]([O-])c1cc(Cl)ccc1Cl,0.542%,
ClC1=C(Cl)[C@]2(Cl)[C@@H]3[C@@H](Cl)[C@@H](Cl)C[C@@H]3[C@@]1(Cl)C2(Cl)Cl,3.57%,
C=CC(=O)OCC(COC(=O)C=C)(COC(=O)C=C)COC(=O)C=C,-6.33%,
Oc1ccc(C(c2ccc(O)cc2)(C(F)(F)F)C(F)(F)F)cc1,,inactive
Clc1ccc(C(c2ccccc2Cl)C(Cl)(Cl)Cl)cc1 (stereo unspecified),,inactive
CC1(C)C(/C=C(\Cl)C(F)(F)F)C1C(=O)OC(C#N)c1cccc(Oc2ccccc2)c1 (stereo unspecified),-0.414%,
Nc1ccc([N+](=O)[O-])cc1Cl,-5.08%,
Cc1cc(N=Nc2ccccc2C)ccc1N,,inactive

SMILES,"activity change, negative = inhibition",Potency
CC(=O)c1cc(C(C)(C)C)cc2c1CCC2(C)C,6.98%,
CCOP(=S)(OCC)SCS(=O)(=O)CC,,2.52 µM (active)
Cc1ccc(CCl)cc1,2.33%,
CC(C)(C)c1ccc(CSc2cnn(C(C)(C)C)c(=O)c2Cl)cc1,3.47%,
O=[N+]([O-])c1c2ccccc2cc2ccccc12,0.33%,
Oc1c(Cl)c(Cl)cc(Cl)c1Cl,-4.73%,
CCCN(CCC)CCc1c[nH]c2ccccc12,-13.8%,
BrCC(Br)c1ccccc1 (stereo unspecified),0.785%,
COC12CC[C@@]3(C[C@@H]1C(C)(O)C(C)(C)C)[C@H]1Cc4ccc(O)c5c4[C@@]3(CCN1CC1CC1)[C@H]2O5 (stereo partly specified),-2.43%,
C[C@@H]1O[C@@H](O[C@@H]2C=C3CC[C@@H]4[C@H](CC[C@]5(C)[C@@H](c6ccc(=O)oc6)CC[C@]45O)[C@@]3(C)CC2)[C@H](O)[C@H](O)[C@H]1O,8.02% [at 53.7 µM],
CC(O)C#N (stereo unspecified),7.21%,
N#CC(Cl)Cl,0.769%,
COc1cc(C=O)cc2c1[C@H](COC(N)=O)[C@]1(OC(C)=O)ON2C[C@H]2[C@@H]1N2C(C)=O,-0.628%,
O=C(CCl)Nc1ccccc1,-6.4%,
Oc1cc(Cl)c(Cl)c(Cl)c1,-3.01%,
CC(=[OH+])/C=C(/C)[O-].CC(=[OH+])/C=C(\C)[O-].CC(=[OH+])/C=C(\C)[O-].[Fe],17.9%,
ClC(Cl)=C(c1ccc(Cl)cc1)c1ccc(Cl)cc1,,inactive
NNC(=O)c1ccccc1,-15.9%,
Nc1ccc(Cc2ccc(N)c(Cl)c2)cc1Cl,-12.7%,

# Molecular target: Acetylcholinesterase (Homo sapiens) (UniProt P22303)
# Experiment: Acetylcholinesterase (AChE) small molecule antagonists: enzyme-based qHTS assay with human liver microsomes (AID 1347399); also: nearly all actives have a fitted effect of over 60% in size
# Details: Potency: qHTS inhibition; series mostly up to 115 µM; activity change, negative = inhibition: at the top concentration
# Method in brief: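 Recombinant human AChE (50 mU/mL in the enzyme mix) and human liver microsomes (0.25 mg/mL final) were preincubated with compound and NADPH (0.25 mg/mL final) for 30 min at 37 C. Acetylthiocholine/DTNB was then added; thiocholine was read colorimetrically after 10 min at room temperature.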
SMILES,"activity change, negative = inhibition",Potency
Cc1cc(C)c(C2=C(OC(=O)CC(C)(C)C)C3(CCCC3)OC2=O)c(C)c1,-1.23%,
Brc1c(Br)c(Br)c(Oc2c(Br)c(Br)c(Br)c(Br)c2Br)c(Br)c1Br,-0.487% [at 23.6 µM],
CCCCOP(=O)(CCCC)OCCCC,1.21%,
Cn1cc(C2=C(c3cn(C4CCN(Cc5ccccn5)CC4)c4ccccc34)C(=O)NC2=O)c2ccccc21,-0.332% [at 53 µM],
C[C@@H](Oc1ccc(Cl)cc1Cl)C(=O)O,11.1%,
C[CH2][Hg][N]1C(=O)C2C(C1=O)C1(Cl)C(Cl)=C(Cl)C2(Cl)C1(Cl)Cl (stereo unspecified),-0.312% [at 23.6 µM],
CC[C@H](C)[C@H]1O[C@]2(C=C[C@@H]1C)C[C@@H]1C[C@@H](C/C=C(\C)[C@@H](O[C@H]3C[C@H](OC)[C@@H](O[C@H]4C[C@H](OC)[C@@H](O)[C@H](C)O4)[C@H](C)O3)[C@@H](C)/C=C/C=C3\CO[C@@H]4[C@H](O)C(C)=C[C@@H](C(=O)O1)[C@]34O)O2,1.02% [at 53 µM],
[CH3][Hg][Cl],-2.43%,
ClCCN1CCOCC1,-3.62%,
Cc1cc(C(C)(C)c2cc(C)c(O)c(C)c2)cc(C)c1O,0.835%,
C=CC(=O)OCCCCOC(=O)C=C,-0.463%,
O=[N+]([O-])c1cc(Cl)ccc1Cl,0%,
ClC1=C(Cl)[C@]2(Cl)[C@@H]3[C@@H](Cl)[C@@H](Cl)C[C@@H]3[C@@]1(Cl)C2(Cl)Cl,0.154%,
C=CC(=O)OCC(COC(=O)C=C)(COC(=O)C=C)COC(=O)C=C,-1.38%,
Oc1ccc(C(c2ccc(O)cc2)(C(F)(F)F)C(F)(F)F)cc1,,inactive
Clc1ccc(C(c2ccccc2Cl)C(Cl)(Cl)Cl)cc1 (stereo unspecified),,inactive
CC1(C)C(/C=C(\Cl)C(F)(F)F)C1C(=O)OC(C#N)c1cccc(Oc2ccccc2)c1 (stereo unspecified),0.171%,
Nc1ccc([N+](=O)[O-])cc1Cl,16.3%,
Cc1cc(N=Nc2ccccc2C)ccc1N,,inactive

SMILES,"activity change, negative = inhibition",Potency
CC(=O)c1cc(C(C)(C)C)cc2c1CCC2(C)C,0.535%,
CCOP(=S)(OCC)SCS(=O)(=O)CC,,12.6 µM (active)
Cc1ccc(CCl)cc1,0%,
CC(C)(C)c1ccc(CSc2cnn(C(C)(C)C)c(=O)c2Cl)cc1,1.93%,
O=[N+]([O-])c1c2ccccc2cc2ccccc12,4.04%,
Oc1c(Cl)c(Cl)cc(Cl)c1Cl,-4.44%,
CCCN(CCC)CCc1c[nH]c2ccccc12,-5.9%,
BrCC(Br)c1ccccc1 (stereo unspecified),0%,
COC12CC[C@@]3(C[C@@H]1C(C)(O)C(C)(C)C)[C@H]1Cc4ccc(O)c5c4[C@@]3(CCN1CC1CC1)[C@H]2O5 (stereo partly specified),-4.28%,
C[C@@H]1O[C@@H](O[C@@H]2C=C3CC[C@@H]4[C@H](CC[C@]5(C)[C@@H](c6ccc(=O)oc6)CC[C@]45O)[C@@]3(C)CC2)[C@H](O)[C@H](O)[C@H]1O,3.02% [at 53 µM],
CC(O)C#N (stereo unspecified),-7.22%,
N#CC(Cl)Cl,-2.72%,
COc1cc(C=O)cc2c1[C@H](COC(N)=O)[C@]1(OC(C)=O)ON2C[C@H]2[C@@H]1N2C(C)=O,-0.147%,
O=C(CCl)Nc1ccccc1,-0.146%,
Oc1cc(Cl)c(Cl)c(Cl)c1,-1.86%,
CC(=[OH+])/C=C(/C)[O-].CC(=[OH+])/C=C(\C)[O-].CC(=[OH+])/C=C(\C)[O-].[Fe],0.792%,
ClC(Cl)=C(c1ccc(Cl)cc1)c1ccc(Cl)cc1,,inactive
NNC(=O)c1ccccc1,3.07%,
Nc1ccc(Cc2ccc(N)c(Cl)c2)cc1Cl,-0.84%,
